C-LANA FP = KSHV C-LANA DNA binding inhibition; MBP-C-LANA/FAM-LBS DNA binding, fluorescence polarization; inhibition, % at 9 µM; AID 504423; hit rate 0.078% among 340,000;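 active means highest replicate inhibition at or above 60% at 9 µM, even if other replicates fall short; inactive means all replicates below 60% inhibition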
Cardiac RTF inh = cardiac RTF calcium desensitization; hit rate 0.12% among 340,000; inhibition, % at 7.15 µM; IANBD-labeled cardiac RTF, Ca2+ fluorescence;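 active means inhibition above the mean inhibition of all tested compounds plus 3 SD, cut at about 17% in these data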;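 further: assay run at fixed EC70 calcium of 1.6 mM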
E coli Lon inh = inhibits E. coli Lon protease; P0A9M0; purified E. coli Lon protease, fluorescence polarization; inhibition, % at 7.94 µM; hit rate 0.42% among 360,000; in the data active means inhibition above about 13%, passing the limit was not always enough
RTF Ca sens act = increases calcium sensitivity of human cardiac regulated thin filaments. AID 493008. activation, % at 7.2 µM. P19429+P45379. IANBD-labeled TnC RTF fluorescence at EC20 calcium; 0% EC20 calcium, 100% full calcium. hit rate 0.24% among 340,000;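 active means activation above the mean over all tested compounds plus 3 SD, cut at about 30% in these data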;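 further: rise in fluorescence read as greater calcium sensitivity of cardiac thin filaments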
Keap1-Nrf2 PPI = Keap1-Nrf2 (human) interaction inhibition. Q14145. Keap1 Kelch-Nrf2 peptide fluorescence polarization, 1536-well. inhibition, % at 9.4 µM. hit rate 0.15% among 340,000; in the data active means inhibition above about 12%; inconclusive means no clear call, values can overlap the other calls; inactive means below about 7.3%;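 further: human Keap1 Kelch domain with fluorescein labeled Nrf2 9mer peptide probe; higher means more block of Keap1 binding to Nrf2 peptide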
Target sequence (Q14145 whole entry, looked up, the tested form may be a part): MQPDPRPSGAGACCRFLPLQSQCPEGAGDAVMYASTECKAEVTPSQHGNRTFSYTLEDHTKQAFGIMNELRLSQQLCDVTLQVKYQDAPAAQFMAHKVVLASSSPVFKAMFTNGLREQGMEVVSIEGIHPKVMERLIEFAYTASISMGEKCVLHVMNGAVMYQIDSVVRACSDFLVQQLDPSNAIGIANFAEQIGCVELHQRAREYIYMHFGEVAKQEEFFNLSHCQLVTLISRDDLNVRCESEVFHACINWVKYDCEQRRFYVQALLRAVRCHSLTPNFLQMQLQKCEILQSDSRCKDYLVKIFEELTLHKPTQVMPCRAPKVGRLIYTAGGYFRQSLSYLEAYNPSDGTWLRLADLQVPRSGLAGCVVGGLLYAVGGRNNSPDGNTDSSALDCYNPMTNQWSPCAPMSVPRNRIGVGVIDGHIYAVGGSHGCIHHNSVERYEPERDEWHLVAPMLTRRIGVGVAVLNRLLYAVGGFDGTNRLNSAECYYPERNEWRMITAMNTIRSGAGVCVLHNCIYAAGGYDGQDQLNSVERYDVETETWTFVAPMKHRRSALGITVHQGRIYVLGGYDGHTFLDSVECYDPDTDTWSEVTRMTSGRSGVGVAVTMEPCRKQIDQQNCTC
E coli Lon conf = confirmation of E. coli Lon protease inhibitors. shares compounds with E coli Lon inh. purified E. coli Lon, fluorescence polarization. inhibition, % at 7.94 µM. hit rate 31% among 1,400; in the data active means inhibition above about 16%
A number is an active result; n = inactive; u = inconclusive; x = no result shown; + = active, no number. Only some compounds are listed: those with a hit (about 0.74% of all), similar ones and a draw of the others.

SMILES | C-LANA FP | Cardiac RTF inh | E coli Lon inh | RTF Ca sens act | Keap1-Nrf2 PPI | E coli Lon conf
C=CC[C@H](CC(=O)N(CCO)Cc1ccccc1)C(=O)N[C@@H](C)COC(=O)[C@H](CC=C)CC(=O)OC(C)(C)C | n | n | n | n | n | x
CCn1cc(CN2CCC(n3nccc3NC(=O)c3ccccc3C)CC2)c(C)n1 | n | n | 44.9 | n | n | n
CN(CC1COc2ccccc2O1)C(=O)c1cccc(S(=O)(=O)N2CCCC2)c1 (configuration not stated) | n | n | n | n | n | x
CC(C)Cn1c(=O)c(C(=O)Nc2ccncc2)c(O)c2ccccc21 | n | n | 34.7 | n | n | 22.6
CCSc1cc(N2CCCC2)nc(-c2ccc(C)cc2)n1 | n | n | n | n | n | x
CCC(=O)N(Cc1cc2ccc(C)cc2n2nnnc12)C1CCCCC1 | n | n | n | n | n | x
O=C(CCC1CCCC1)NC1CCCCC1 | n | n | 15 | n | n | n
OC[C@@H]1CN(Cc2cccs2)C[C@H](n2cnc3c(NCc4ccc(F)cc4)ncnc32)O1 | x | x | n | x | x | x
CCN(C(=O)C(C)N1C(=O)/C(=C/c2ccco2)SC1=S)C1CCS(=O)(=O)C1 (configuration not stated) | n | n | n | n | n | x
O=C1CCCc2ccccc2N1Cc1ccc(Cl)cc1Cl | n | n | 18 | n | n | n
Cc1ccc(NC(=O)COC(=O)CCc2c[nH]c(=O)[nH]2)cc1 | n | n | 31.0 | n | n | 52.2
Cc1ccc(C)c(-n2c3nc(=O)[nH]c(=O)c-3cc3cc([N+](=O)[O-])ccc32)c1 | n | n | 60 | n | n | n
O=C1N[C@@H](Cc2ccccc2)C(=O)N2CCCC12 (some centres not stated) | n | n | n | n | n | x
CC1(C)c2ccccc2N2CC(=O)N(CC(N)=O)C21C (configuration not stated) | n | n | 125 | 40 | n | 89
O=C1OCCC1=COCCCCCCOC=C1CCOC1=O | x | x | n | x | x | x
COc1ccccc1CNC(=O)c1ccc(S(=O)(=O)N(C)c2ccccc2)cc1 | n | n | n | n | n | x
COc1ccc(OC)c(CN2CCCCCC2)c1 | n | n | 21 | n | n | 121
CC(=O)C1=C(O)C(=O)N(c2ccc(Br)cn2)C1c1ccc(F)cc1 (configuration not stated) | n | n | 28 | n | n | n
CCOC(=O)C1=CCN(S(=O)(=O)c2ccc(C)cc2)C1c1ccc(Cl)c(Cl)c1 (configuration not stated) | x | x | n | x | x | x
O=C(c1ccccc1F)N1CCN(Cc2ccc3c(c2)OCO3)CC1 | n | n | n | n | n | x
CN1/C(=C/C=N/n2cnnc2)C(C)(C)c2ccccc21 | n | n | n | n | n | x
O=C1C=C(NNC(=O)c2ccncc2)CC(c2ccccc2)C1 (configuration not stated) | n | n | 68 | n | n | n
O=C(NCCc1nnc2ccc(N3CCCC3)nn12)c1ccccc1 | n | n | 19 | n | n | n
CCCCC1=CC2=C(c3ccco3)C(=O)C(C)(OC(=O)c3ccc(OC)cc3)C(=O)C2=CN1C(CO)CO (configuration not stated) | n | n | 31.2 | n | n | n
Cc1ccc2nc(C3CCCCC3)c(Cc3ccccc3)n2c1 | x | x | n | x | x | x
SMILES | C-LANA FP | Cardiac RTF inh | E coli Lon inh | RTF Ca sens act | Keap1-Nrf2 PPI | E coli Lon conf
O=C(CN1CCCc2ccccc21)NC(=O)NCc1ccco1 | n | n | 53 | n | n | n
COc1cc(/C=C2/C(C)=C(C#N)c3nc(N)c(C#N)c(C)c32)ccc1OCC(=O)O | n | x | x | x | n | x
O=C(CCN1C(=O)C2C3C=CC(C3)C2C1=O)NC1CCCCC1 (configuration not stated) | n | n | 20 | n | n | n
CN(C)c1ccc(CC(=O)N2CCCCC2c2cc(C(=O)Nc3ccccc3)no2)cc1 (configuration not stated) | x | x | n | x | x | x
O=C1c2sccc2-c2cccc3cccc1c23 | x | x | 54 | x | x | 30
CC1(C(=O)Nc2ccc(Cl)c(Cl)c2)CCN1C(=O)Cc1ccc(-c2ccccc2)cc1 (configuration not stated) | x | x | n | x | x | x
CCCN1CCN(C(=O)c2ccc(Sc3ccc(C)cc3)c(NC(C)=O)c2)CC1 | n | n | n | n | n | x
COc1ccccc1N1CCN(Cc2ccc(O)c3ncccc23)CC1 | n | n | 15 | n | n | n
O=c1[nH]c2cc3ccccc3cc2nc1C(F)(F)F | n | n | 25.7 | n | n | 37.4
O=C(O)c1ccc(COc2ccc3c(c2)CCC3)cc1 | n | n | n | n | n | x
COCC(=O)Nc1ccc(S(=O)(=O)Nc2onc(C)c2C)cc1 | x | x | 61.7 | x | x | n
O=C(O)c1cc(S(=O)(=O)O)ccc1O | n | n | n | n | n | x
CN1/C(=C\C=O)C(C)(C)c2ccccc21 | n | n | n | n | n | x
CCCNS(=O)(=O)c1ccc2c(c1)n(C)c(=O)n2C | n | n | 16 | n | n | n
COc1ccc(OC)c(CN2CCN(c3ccccc3OC)CC2)c1 | n | n | 17 | n | n | n
Cc1ccccc1C(=O)NC(C)C1CC2CCC1C2 (configuration not stated) | n | n | n | n | n | x
CC(=O)Nc1cc(-c2ccccc2N(C)C)cn2c(-c3ccc(S(C)(=O)=O)cc3)cnc12 | x | x | + | x | x | 55
CCOC(=O)c1[nH]c(C)c(C)c1C | n | n | 51 | n | n | n
COC/C=C/C1=CC2=CC(=O)C(C)(OC(=O)c3cnc4ccccc4n3)C(=O)C2=CN1CCOC (configuration not stated) | n | n | 29.5 | n | n | n
Nc1nnc2cc(Br)ccc2n1 | x | x | 65.9 | x | x | 32.9
Cc1ccc([C@H]2C[C@@H](O)[C@H](n3cc(COC(=O)c4ccccc4)nn3)CN2C(=O)c2cccs2)cc1 | x | x | n | x | x | x
C[C@H]1c2cccc(O)c2C(O)=C2C(=O)[C@]3(O)C(O)=C(C(N)=O)C(=O)[C@@H](N(C)C)C3[C@@H](O)C21 (some centres not stated) | n | n | n | n | n | x
O=C(Cn1ccc2ccccc2c1=O)NCC(=O)N1CCN(c2ccc(F)cc2)CC1 | n | n | 22.6 | n | n | n
COc1ccc(NC(=O)C2(C)Cc3c(-c4cccc(NC(C)=O)c4)ccnc3O2)cn1 (configuration not stated) | x | x | 27.8 | x | x | n
CN1C(=O)CC(Nc2cccc3cccc(N)c23)C1=O (configuration not stated) | n | n | 21 | n | n | n
CC(=O)Nc1ccc(C=C(C#N)c2ccc(C)cc2)cc1 | x | x | n | x | x | x
O=C(Nc1ccc(N2CCOCC2)cc1)Nc1ccc2nc(-c3ccco3)c(-c3ccco3)nc2c1 | n | n | n | n | n | x
CCCCC1=CC2=C(c3ccco3)C(=O)C(C)(OC(=O)c3ccc(OC)cc3)C(=O)C2=CN1C1CC1 (configuration not stated) | n | n | 55.8 | n | n | n
Cn1c(=O)c(NC2CCCCC2)c2c3c(cccc31)C(=O)c1ccccc1-2 | n | n | 117.9 | 369.3 | 53.5 | n
